Many of the other results were omitted from the sample, so hits are more common in it than they were.
HT1080NT lethal = qHTS for induction of synthetic lethality in tumor cells producing 2HG: qHTS for the HT-1080-NT fibrosarcoma cell line; HT-1080-NT fibrosarcoma viability, CellTiter-Glo ATP luminescence, 48 h; Potency, µM (series often up to 46.1 µM), inactives show at the highest dose activity, negative = less viability, hits mostly cytotoxic; hit rate 1.6% among 360,000;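 also: NT is the 2HG producing partner of a matched IDH1 knockdown line; potency is read from the fitted curve at half-maximal effect; 0% = DMSO-treated cells and -100% = media-only wells without cells; nearly all actives have a fitted effect of over 55% in size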
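Viability of the 2HG-overproducing fibrosarcoma line after 48 hours of compound exposure at 37 degrees C was determined by luminescence with CellTiter-Glo, and concentration-effect curves were then fitted and categorized.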
ALOX12 inh = Primary qHTS assay for inhibitors of human arachidonate 12S-lipoxygenase (ALOX12): Round 2. Polyunsaturated fatty acid lipoxygenase ALOX12 (Homo sapiens), P18054. purified 12hLO, xylenol orange hydroperoxide absorbance. Potency, µM (series often up to 108 µM), without a hit: at the top dose activity change, negative = inhibition, usual class: inhibitors. hit rate 1.1% among 580,000. AID 1671190, 2021; also: potency is read from the fitted curve at half-maximal effect
Target sequence (P18054 whole entry, looked up): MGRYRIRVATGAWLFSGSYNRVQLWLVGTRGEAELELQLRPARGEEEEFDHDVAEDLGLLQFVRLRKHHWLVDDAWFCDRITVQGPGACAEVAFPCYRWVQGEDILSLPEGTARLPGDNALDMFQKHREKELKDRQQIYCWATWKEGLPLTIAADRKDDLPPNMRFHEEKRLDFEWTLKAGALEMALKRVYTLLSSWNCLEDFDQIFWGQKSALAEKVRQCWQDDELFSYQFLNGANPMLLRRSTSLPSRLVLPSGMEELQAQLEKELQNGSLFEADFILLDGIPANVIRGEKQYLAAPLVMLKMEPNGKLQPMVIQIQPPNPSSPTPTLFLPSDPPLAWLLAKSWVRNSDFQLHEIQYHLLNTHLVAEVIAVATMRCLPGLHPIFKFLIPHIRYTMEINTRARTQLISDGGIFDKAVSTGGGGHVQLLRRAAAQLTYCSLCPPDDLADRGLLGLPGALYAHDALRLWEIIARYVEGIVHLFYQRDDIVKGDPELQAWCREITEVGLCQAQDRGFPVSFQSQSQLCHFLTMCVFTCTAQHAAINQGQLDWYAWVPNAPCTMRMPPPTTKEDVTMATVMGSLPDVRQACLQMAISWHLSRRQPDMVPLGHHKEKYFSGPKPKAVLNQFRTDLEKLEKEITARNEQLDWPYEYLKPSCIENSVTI
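Purified human 12hLO (150 nM final) in 25 mM Hepes, 0.01% Triton X-100, pH 7.0 was preincubated 15 min at room temperature with compound. Then 40 uM arachidonic acid was added, 30 min. Hydroperoxide was read by Fe-XO absorbance ratio 573/405 nm.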
DT40 TDP1 CPT = qHTS for Inhibitors of human tyrosyl-DNA phosphodiesterase 1 (TDP1): qHTS in cells in presence of CPT | Potency, µM (doses to about 46.2 µM), for the others: at the highest dose activity change, negative = growth inhibition, actives largely listed as inhibitors | chicken DT40 Tdp1-/-;hTDP1 cells + 20 nM CPT, ATP luminescence, 48 h | hit rate 12% among 420,000; also: potency is read from the fitted curve at half-maximal effect; nearly all actives have a fitted effect of over 55% in size
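Chicken DT40 Tdp1-/- cells complemented with human TDP1, 400 cells/well, exposed to compounds plus 20 nM camptothecin for at least 48 h at 37 C; viability read as ATP content by CellTiter-Glo luminescence.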
IL1B secr inh = qHTS for Inhibitors of Inflammasome Signaling: IL-1-beta AlphaLISA Primary Screen. activity change, % at 57.5 µM. hit rate 4.7% among 360,000. THP-1 LPS/ATP IL-1B secretion, AlphaLISA, 16 h; stronger effect = lower value; in the data active = activity change below about -50%; inconclusive = mostly about -30% to -49%
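THP-1 cells pretreated 1 hr with compounds (up to 57.5 uM final), then stimulated with LPS (250 ng/mL final) plus ATP (1.25 mM final); secreted IL-1B measured by AlphaLISA after 16 hr, decreased signal indicating inhibition.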
DT40 TDP1 no CPT = qHTS for Inhibitors of human tyrosyl-DNA phosphodiesterase 1 (TDP1): qHTS in cells in absence of CPT | Potency, µM (titrated, usually from 46.2 µM), for the others: top-dose activity change, negative = growth inhibition, most hits filed as inhibitors | AID 686978, 2013 | hit rate 15% among 420,000 | DT40 Tdp1-/- hTDP1 cells, no CPT, ATP luminescence, 48 h; also: potency is read from the fitted curve at half-maximal effect; nearly all actives have a fitted effect of over 55% in size
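No-CPT arm: Tdp1-/-;hTDP1 DT40 cells (400/well) plus compounds, incubated ≥48 hr at 37 °C. Readout CellTiter-Glo luminescence.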
HT1080 IDH1KD tx = qHTS for induction of synthetic lethality in tumor cells producing 2HG: qHTS for the HT-1080-IDH1KD cell line. HT-1080 IDH1 knockdown viability, ATP luminescence, 48 h. Potency, µM (doses to about 46.1 µM), for the others: top-dose activity, negative = toxicity, hits mostly cytotoxic. hit rate 2% among 360,000. AID 686971, 2013;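 also: potency is read from the fitted curve at half-maximal effect; 0% = DMSO wells and -100% = cell-free medium wells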
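Cytotoxicity counter-line: IDH1KD HT-1080, 48 h, CellTiter-Glo. Curves classed by r2, magnitude and activity.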
Starred values were filed as active, the others as inactive; ? = inconclusive; · = not tested or not shown; [ ] = remark or other dose. Unless noted, calls follow the shape of the dose curve; as a rule, active = well fitted curve in the direction sought with a large enough effect; inconclusive = small, poorly fitted or top-dose-only effect, or another doubt; inactive = no such curve, though single readings can be large; an effect the other way counts as inactive or inconclusive. Unless noted, % is scaled to controls: 0 for no effect and ±100 for the full control effect.

SMILES	HT1080NT lethal	ALOX12 inh	DT40 TDP1 CPT	IL1B secr inh	DT40 TDP1 no CPT	HT1080 IDH1KD tx
CCOc1ccccc1N1C(=O)NC(=O)/C(=C/c2ccc3c4c(cccc24)CC3)C1=O	-10%	-105%	?	-89*	?	-8%
COC(=O)C1=C(c2ccc(-c3ccccc3)c(F)c2)C[C@@H]2CC[C@H]1N2C(=O)NC(C)C	-17%	-5%	13µM*	-14	18µM*	-11%
CCN(CC)C(=O)c1ccc(NC(=O)CCCSc2ccccc2)cc1	12%	-17%	-2%	-11	?	0%
O=C(Nc1ccc2oc(-c3cccnc3)nc2c1)c1ccc(-c2cccc(Cl)c2)o1	·	-28%	-78%	·	7.3µM*	·
Cc1csc(NC(=O)C2CCCN(S(=O)(=O)c3ccc4c(c3)oc(=O)n4C)C2)n1 (stereo not drawn)	15%	17%[57.4 µM]	?	9	?	0%
C=C[C@H]1CN2CC[C@H]1C[C@@H]2CNS(=O)(=O)Cc1ccccc1	·	56%[176 µM]	·	·	·	·
Fc1ccc(CN2CCN(c3ccc(Cl)cc3)CC2)cc1	-10%	2%	-28%	13	?	-12%
Cc1oc2cc3oc(=O)c(CCC(=O)N4CCCCC4)c(C)c3cc2c1C	·	6%	12µM*	·	23µM*	·
COc1ccc(-c2nc(CSCC(=O)N3CCN(c4ccc(F)cc4)CC3)c(C)o2)cc1	·	-1%	13µM*	·	8.2µM*	·
N#Cc1cccc(NC(=O)CSc2nc3c(cc2C#N)N2CCC3CC2)c1	·	?	?	·	16µM*	·
O=C1NCN(c2ccccc2)C12CCN(C(c1nnnn1-c1ccc3c(c1)OCCO3)C1CC1)CC2 (stereo not drawn)	?	-10%	23µM*	-12	13µM*	?
CN1CCN=C(c2ccccc2)c2cc(Cl)ccc21	·	·	-88%	·	-86%	·
COc1ccc(N2C(=O)/C(=C/c3ccc(C)o3)C(=O)NC2=S)c(OC)c1	8%	?	21µM*	9	?	-4%
CCC(C)NC(=O)c1c(N)n(Cc2ccc3c(c2)OCO3)c2nc3ccccc3nc12 (stereo not drawn)	?	12%	?	?	26µM*	?
CC(C)(C)c1ccccc1O	-14%	11%	-7%	-10	-1%	9%
CC1CCN(C[C@H]2CN3CC[C@H]2C[C@@H]3CNC(=O)Nc2cccc(C#N)c2)CC1	·	49%[176 µM]	·	·	·	·
CC12CCC3C(CC=C4CC(O)CCC43C)C1C/C(=C\c1cccc(F)c1)C2=O (stereo not drawn)	?	17%	?	4	15µM*	?
CCOP(=O)(OCC)/C(C#N)=C/c1ccc(-c2ccc(F)cc2F)o1	-19%	?	15µM*	?	?	-12%
COc1ccccc1Cc1c(-c2ccc(C)cc2)nc2cc(C)c(Br)c(C)n12	-19%	-13%	21µM*	38	16µM*	-18%
COc1ccc(OCC(=O)N2CCN(C3CCC(c4ccccc4)CC3)CC2)cc1 (stereo not drawn)	-11%	?	?	-3	18µM*	-4%
CN=CNc1ccc(C)cc1C	·	0%[176 µM]	·	·	·	·
Cn1ccc2ccc(C(=O)N3CCC(C#N)(c4ccccc4)CC3)cc21	·	-9%	·	·	·	·
O=C(N/N=C/C1C(=O)NC(=S)N(c2ccccc2)C1=O)c1cc(Br)c(O)c(Br)c1 (stereo not drawn)	-14%	?	16µM*	31	?	0%
CCNC(=S)NCCC1=c2ccccc2=N/C1=C\c1c(O)n(C)c(=O)n(C)c1=O	-2%	?	?	0	21µM*	-1%
CCCCCCCCCc1ccc(OCCOCCO)cc1	·	·	3µM*	·	3µM*	·
SMILES	HT1080NT lethal	ALOX12 inh	DT40 TDP1 CPT	IL1B secr inh	DT40 TDP1 no CPT	HT1080 IDH1KD tx
O=c1[nH]c2ccccc2n1C1CCN(C(c2cc3ccccc3o2)c2nnnn2Cc2ccccc2)CC1 (stereo not drawn)	10µM*	?	10µM*	?	9.2µM*	8.2µM*
c1ccc(/N=C2\N=C(Nc3ccccn3)c3ccccc32)nc1	?	28%	0.21µM*	51	0.15µM*	-9%
CC(=O)Nc1ccc(OCC(O)Cn2c3ccccc3c3ccccc32)c(C)c1 (stereo not drawn)	?	-18%	?	-60*	18µM*	?
CC(C)n1nc(C(=O)NCC2(N3CCOCC3)CCCCC2)c2ccccc2c1=O	·	9%	·	·	·	·
COc1cccc(NP(=O)(Oc2ccccc2)Oc2ccccc2)c1	?	-12%	5.2µM*	?	3.7µM*	?
CCC(CC)c1cc([C@H]2CN3CC[C@H]2C[C@@H]3CNC(=O)Nc2cccc(C#N)c2)nc(-c2ccncc2)n1	·	33%	·	·	·	·
O=C(NC[C@H]1C[C@@H]2CCN1C[C@@H]2CN1CCN(c2ccccc2)CC1)Nc1ccsc1	·	42%	·	·	·	·
COC(=O)C1=C(c2ccccc2)C[C@@H]2CC[C@H]1N2C(=O)NC1CCCCC1	20%	-13%	?	10	?	-7%
CCCCOC(=O)COc1cc(C)cc2oc(=O)c3c(c12)CCC3	-3%	?	4%	-8	-13%	2%
Cc1cccc(/C(N)=N/OC(=O)N2CCOCC2)c1	?	16%	16µM*	-18	18µM*	11µM*
CCOC(=O)C1C2NC(=O)N(Cc3ccccc3)C1(C)Oc1c(OC)cccc12 (stereo not drawn)	0%	12%	-18%	22	-15%	-1%
COc1ccc2c(c1)c(=O)c(C(=O)c1ccc(Cl)cc1)cn2CC(=O)Nc1ccc2c(c1)OCCO2	·	-21%	18µM*	·	21µM*	·
COc1ccccc1-c1cc([C@H]2CN3CC[C@H]2C[C@@H]3COC(=O)Nc2ccc(C(C)C)cc2)nc(C)n1	·	45µM*	·	·	·	·

Compound activity: PubChem BioAssay, National Center for Advancing Translational Sciences (NCATS)
